From PubChem BioAssay (NCATS)
Inconclusive results are not listed. Activity calls are given as the source filed them. Unless noted, the call rests on the fitted dose curve; in most records, active means well fitted curve in the direction sought with a large enough effect; inconclusive means small, poorly fitted or top-dose-only effect, or another doubt; inactive means no such curve, though single readings can be large; an effect the other way counts as inactive or inconclusive.

Key:
[1] = target: M-phase phosphoprotein 8 (Homo sapiens) (UniProt Q99549); assay: qHTS Validation Assay for Inhibitors for MPP8 Chromodomain Interactions with Methylated Histone Tails (AID 488949);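 further: AlphaScreen signal from MPP8 chromodomain bound to biotinylated H3K9me3 peptide; top concentration of the series differs between compounds; on the % scale 0 is the no-effect control and ±100 the full control effect; nearly all actives have a fitted effect of over 55% in size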
M-phase phosphoprotein 8 (Homo sapiens), sequence (Q99549 whole entry, looked up): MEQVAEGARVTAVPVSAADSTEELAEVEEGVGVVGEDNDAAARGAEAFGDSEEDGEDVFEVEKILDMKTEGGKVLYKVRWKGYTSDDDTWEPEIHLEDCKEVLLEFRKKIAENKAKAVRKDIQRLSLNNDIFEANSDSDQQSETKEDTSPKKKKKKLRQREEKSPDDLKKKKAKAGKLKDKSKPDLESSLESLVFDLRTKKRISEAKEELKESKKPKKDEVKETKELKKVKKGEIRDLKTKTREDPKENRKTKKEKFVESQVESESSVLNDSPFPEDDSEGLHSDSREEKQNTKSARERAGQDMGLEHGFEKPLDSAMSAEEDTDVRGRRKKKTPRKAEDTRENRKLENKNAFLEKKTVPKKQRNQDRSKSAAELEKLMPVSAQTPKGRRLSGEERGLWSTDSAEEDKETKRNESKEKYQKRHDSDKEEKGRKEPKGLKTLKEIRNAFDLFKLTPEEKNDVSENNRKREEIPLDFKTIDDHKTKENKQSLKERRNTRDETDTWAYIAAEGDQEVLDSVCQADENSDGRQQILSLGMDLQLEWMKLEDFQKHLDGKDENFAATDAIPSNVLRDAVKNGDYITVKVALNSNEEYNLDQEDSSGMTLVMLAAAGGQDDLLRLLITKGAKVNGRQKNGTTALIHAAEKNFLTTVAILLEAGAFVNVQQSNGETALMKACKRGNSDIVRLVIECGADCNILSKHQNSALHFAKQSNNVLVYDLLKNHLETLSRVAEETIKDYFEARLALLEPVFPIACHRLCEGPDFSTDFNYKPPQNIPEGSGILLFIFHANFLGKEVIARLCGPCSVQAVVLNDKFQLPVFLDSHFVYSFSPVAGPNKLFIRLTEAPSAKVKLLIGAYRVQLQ
Summary of the method: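 Disruption of the preformed MPP8–trimethyl-H3K9 peptide complex (both 50 nM, 30 min, RT) is measured after 30 min compound exposure, using AlphaScreen proximity beads; aurintricarboxylic acid titration serves as plate control.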

[2] = target: Chromobox protein homolog 1 (Homo sapiens) (UniProt P83916); assay: qHTS Validation Assay for Inhibitors of HP1-beta Chromodomain Interactions with Methylated Histone Tails (AID 488953);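 further: loss of AlphaScreen luminescence from HP1-beta binding biotinylated H3K9me3 peptide; series mostly up to about 110 µM; on the % scale 0 is the no-effect control and ±100 the full control effect; nearly all actives have a fitted effect of over 50% in size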
Chromobox protein homolog 1 (Homo sapiens), sequence (P83916 whole entry, looked up): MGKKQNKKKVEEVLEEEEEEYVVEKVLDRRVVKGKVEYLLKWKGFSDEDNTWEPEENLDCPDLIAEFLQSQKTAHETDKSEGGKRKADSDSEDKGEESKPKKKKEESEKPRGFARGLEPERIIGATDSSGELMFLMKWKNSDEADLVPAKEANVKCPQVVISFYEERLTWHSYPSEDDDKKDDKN
Summary of the method: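 AlphaScreen proximity readout: streptavidin donor and Ni-chelate acceptor beads, 10 ug/mL final, 30 min dark, RT. Complex of 50 nM HP1-beta and 50 nM b-H3(1-18)K9me3 formed 30 min, then compound-treated 30 min; PBS pH 7.4/0.01% Tween-20.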

[3] = target: Methanococcus maripaludis chaperonin (MmCpn) (UniProt Q6LX38); assay: High-Throughput Screening for Modulators of Cytosolic Chaperonin Activity: MmCpn Primary Screen (AID 488978);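 further: 50 nM MmCpn enzyme hydrolysing 30 µM ATP at 37 °C; 0% is about no effect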
Methanococcus maripaludis chaperonin (MmCpn), sequence (Q6LX38 1-543): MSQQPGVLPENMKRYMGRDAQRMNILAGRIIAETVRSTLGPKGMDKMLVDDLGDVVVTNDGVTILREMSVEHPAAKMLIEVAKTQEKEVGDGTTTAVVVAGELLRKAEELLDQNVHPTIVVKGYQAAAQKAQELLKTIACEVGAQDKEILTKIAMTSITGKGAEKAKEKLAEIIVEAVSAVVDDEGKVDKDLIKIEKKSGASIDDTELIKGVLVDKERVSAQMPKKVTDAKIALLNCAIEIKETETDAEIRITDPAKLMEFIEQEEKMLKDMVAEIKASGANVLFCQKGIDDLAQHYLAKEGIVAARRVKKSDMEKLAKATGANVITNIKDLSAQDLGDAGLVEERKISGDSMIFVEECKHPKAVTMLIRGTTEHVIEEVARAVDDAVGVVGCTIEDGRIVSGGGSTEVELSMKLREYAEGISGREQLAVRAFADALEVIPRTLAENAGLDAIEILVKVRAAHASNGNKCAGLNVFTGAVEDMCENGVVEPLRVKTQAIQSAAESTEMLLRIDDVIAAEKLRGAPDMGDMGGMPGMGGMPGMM
Summary of the method: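 Measures ATPase turnover of the M. maripaludis chaperonin (50 nM final) against 30 uM ATP over 10 min at 37C, with compound added 5 min beforehand at room temperature. ADP is quantified by HTRF immunodetection.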

[4] = target: Transient receptor potential cation channel subfamily V member 1 (Homo sapiens) (UniProt Q8NER1); assay: HTS Assay for Compounds that Act as Enhancers of the Vanilloid Receptor 1 (AID 488979); further: 0% is about no effect
Summary of the method: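 Calcium influx kinetics via Fluo-8 (480/520 nm) in TRPV1-expressing cells, 2000/well cultured overnight at 35.5C. Compound-alone read 3 min (agonist phase), followed by EC20 capsaicin challenge for 2 min (enhancer phase).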

[5] = target: Thyrotropin receptor (Homo sapiens) (UniProt P16473); assay: qHTS Assay for Antagonists of the Thyroid Stimulating Hormone Receptor (AID 488980); further: series mostly up to about 58 µM; 0% is about no effect
Thyrotropin receptor (Homo sapiens), sequence (P16473 whole entry, looked up): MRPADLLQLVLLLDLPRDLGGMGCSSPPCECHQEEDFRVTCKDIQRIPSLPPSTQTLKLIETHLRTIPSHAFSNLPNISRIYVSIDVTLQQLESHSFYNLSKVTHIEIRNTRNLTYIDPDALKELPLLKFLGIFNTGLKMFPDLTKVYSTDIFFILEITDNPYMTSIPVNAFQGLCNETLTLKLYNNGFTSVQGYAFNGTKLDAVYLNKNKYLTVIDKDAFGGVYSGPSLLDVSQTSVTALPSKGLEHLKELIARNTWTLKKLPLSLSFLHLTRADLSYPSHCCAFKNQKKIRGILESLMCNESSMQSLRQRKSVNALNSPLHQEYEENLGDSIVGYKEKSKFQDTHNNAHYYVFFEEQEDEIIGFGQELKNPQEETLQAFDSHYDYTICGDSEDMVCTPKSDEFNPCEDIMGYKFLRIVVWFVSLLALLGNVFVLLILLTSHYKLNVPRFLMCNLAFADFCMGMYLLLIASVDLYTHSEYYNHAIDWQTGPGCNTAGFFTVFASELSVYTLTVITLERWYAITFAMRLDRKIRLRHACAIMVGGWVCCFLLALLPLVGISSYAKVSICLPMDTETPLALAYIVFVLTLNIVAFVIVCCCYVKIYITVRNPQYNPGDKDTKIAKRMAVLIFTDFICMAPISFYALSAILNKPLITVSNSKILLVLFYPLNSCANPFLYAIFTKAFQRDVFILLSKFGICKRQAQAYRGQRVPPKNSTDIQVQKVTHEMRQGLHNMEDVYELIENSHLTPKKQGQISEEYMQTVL
Summary of the method: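 Cells expressing human TSHR (HEK293) are dispensed in HBSS/HEPES containing 70 uM RO 20-1724, compound is added, then TSH at EC80 (4 nM final). Antibody in lysis buffer follows, 30 minutes at room temperature before HTRF detection.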

[6] = target: D(1A) dopamine receptor (Homo sapiens) (UniProt P21728); assay: HTS Assay for Allosteric Agonists of the Human D1 Dopamine Receptor: Primary Screen for Agonists (AID 488981); further: 0% is about no effect
D(1A) dopamine receptor (Homo sapiens), sequence (P21728 whole entry, looked up): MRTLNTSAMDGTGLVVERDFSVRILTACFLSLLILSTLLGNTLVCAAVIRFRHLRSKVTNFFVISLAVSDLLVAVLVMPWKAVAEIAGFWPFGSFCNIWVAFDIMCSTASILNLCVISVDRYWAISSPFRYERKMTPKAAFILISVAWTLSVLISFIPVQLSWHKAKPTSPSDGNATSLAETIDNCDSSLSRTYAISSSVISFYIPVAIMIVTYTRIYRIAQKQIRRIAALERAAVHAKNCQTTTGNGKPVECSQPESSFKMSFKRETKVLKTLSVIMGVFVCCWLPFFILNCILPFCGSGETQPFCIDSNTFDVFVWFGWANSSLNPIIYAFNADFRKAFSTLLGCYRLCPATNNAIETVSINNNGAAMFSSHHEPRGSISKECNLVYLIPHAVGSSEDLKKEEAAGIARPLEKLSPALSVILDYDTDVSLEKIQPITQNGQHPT
Summary of the method: (§1)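 Calcium flux in an inducible, force-coupled HEK293 Trex D1 line (overnight at 30 C): agonist mode is the 180 s kinetic read after compound; potentiator mode is the following 180 s read after dopamine at EC20.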

[7] = target: D(1A) dopamine receptor (Homo sapiens) (UniProt P21728); assay: HTS Assay for Allosteric Agonists of the Human D1 Dopamine Receptor: Primary Screen for Potentiators (AID 488982); further: 0% is about no effect
Summary of the method: as §1

[8] = target: D(1A) dopamine receptor (Homo sapiens) (UniProt P21728); assay: HTS Assay for Allosteric Agonists of the Human D1 Dopamine Receptor: Primary Screen for Antagonists (AID 488983);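 further: calcium flux response to an EC80 dopamine challenge measured with no-wash dye; on the % scale 0 is the no-effect control and ±100 the full control effect; nearly all actives have a fitted effect of over 65% in size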
Summary of the method: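 Calcium flux readout, no-wash dye, inducible HEK293 T-REx D1 line (force-coupled). Compound added after 10 s baseline, 180 s kinetic read; then dopamine at EC80, further 180 s read.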

[9] = target: ATP-dependent 6-phosphofructokinase (Trypanosoma brucei brucei) (UniProt O15648); assay: qHTS Assay to Find Inhibitors of T. brucei phosphofructokinase: hit validation (AID 492961);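 further: luminescence reports ADP formed as PFK phosphorylates fructose-6-phosphate with ATP; series mostly up to about 51 µM; on the % scale 0 is the no-effect control and ±100 the full control effect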
ATP-dependent 6-phosphofructokinase (Trypanosoma brucei brucei), sequence (O15648 whole entry, looked up): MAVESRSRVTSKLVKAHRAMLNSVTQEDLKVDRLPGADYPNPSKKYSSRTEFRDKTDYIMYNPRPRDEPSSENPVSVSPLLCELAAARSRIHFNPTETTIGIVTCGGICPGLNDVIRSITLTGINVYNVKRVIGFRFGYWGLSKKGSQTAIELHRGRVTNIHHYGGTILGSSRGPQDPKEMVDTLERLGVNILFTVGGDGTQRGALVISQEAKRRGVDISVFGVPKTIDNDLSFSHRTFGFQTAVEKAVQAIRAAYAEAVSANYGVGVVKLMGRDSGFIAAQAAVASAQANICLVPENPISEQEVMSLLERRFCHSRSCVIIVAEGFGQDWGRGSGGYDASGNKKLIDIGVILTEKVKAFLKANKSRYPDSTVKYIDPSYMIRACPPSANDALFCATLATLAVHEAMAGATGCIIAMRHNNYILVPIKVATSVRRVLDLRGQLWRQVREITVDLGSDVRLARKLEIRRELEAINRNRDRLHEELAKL
Summary of the method: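 Measures ADP output of PFK (1.25 nM) at 0.1 mM ATP, 0.5 mM F6P, pH 8.0 TEA buffer with 5 mM MgCl2. No-enzyme wells define full inhibition; uninhibited enzyme wells define zero.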

[10] = Validation screen for small molecules that induce genotoxicity in human embryonic kidney (HEK293T) cells expressing luciferase-tagged ELG1 (AID 493106); further: 0% is about no effect
Summary of the method: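 qHTS format; 2,000 HEK293T ELG1-luc cells/well; 23 nL compound via pin tool; 16 hr, 37 °C/5% CO2; ONE-Glo, 30 min RT; luminescence read.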

[11] = target: ATPase family AAA domain-containing protein 5 (Homo sapiens) (UniProt Q96QE3); assay: Validation screen for small molecules that inhibit ELG1-dependent DNA repair in human embryonic kidney (HEK293T) cells expressing luciferase-tagged ELG1 (AID 493107);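 further: cells co-treated with the DNA-damaging agent 5-fluorouridine alongside compound; series mostly up to about 46 µM; on the % scale 0 is the no-effect control and ±100 the full control effect; inhibitors lower the ELG1-luciferase luminescence signal; nearly all actives have a fitted effect of over 70% in size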
Summary of the method: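 ELG1-luciferase HEK293T reporter; 5-fluorouridine + compound/DMSO, 16 hr, 37 °C, 5% CO2; ONE-Glo 30 min RT; luminescence read, qHTS format.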

[12] = target: Thyrotropin-releasing hormone receptor (Homo sapiens) (UniProt P34981); assay: qHTS for Small Molecule Agonists and Allosteric Enhancers of Human TRH Receptor: Validation Screen for Agonists (AID 493127;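 active means calcium activation more than 3 SD above the typical response in the agonist read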;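 further: intracellular calcium rise by fluo-8 fluorescence before TRH EC20 addition; 0% is about no effect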); conditions: TRH receptor agonist cell assay; at 2 µM; stronger effect = higher value
Summary of the method: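 Read-out: intracellular calcium release measured kinetically by FDSS (fluo-8, ex 480/em 530 nm), 1 reading/s after a 10-cycle baseline. TRHR cells, 2000/well, cultured 18 h at 33.5C, dye-loaded at room temp. Compound-evoked positive calcium signal flags agonists.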

[13] = Nrf2 qHTS screen for inhibitors: Validation (AID 493153; active means well fitted inhibition curve with a large enough effect in the main read-out, with a control signal flat, not every such curve was filed as active); conditions: Potency: luciferase luminescence; viability change: measured here: cytotoxicity max response
Summary of the method: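 Concentration-response test in A549 ARE_Fluc reporter cells (5% FBS OPTI-MEM), compound exposure 18-24 h at 37°C, 5% CO2. Cell viability measured first by CellTiter-Fluor fluorescence; ARE-driven luciferase luminescence then measured as Nrf2 activity.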

[14] = qHTS for Inhibitors of Cell Surface uPA Generation: Validation Assay (AID 493164);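 further: RAW 264.7 macrophage cells exposed to compound for 18 h; 0% is about no effect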
Summary of the method: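 Compounds are titrated over seven points (2.45 nM–38.3 uM final) onto pre-plated RAW 264.7 cells and incubated for 18 h. Retained intracellular ATP, measured with ATP-Lite, indicates blocked lethal factor entry.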

[15] = target: Galactokinase (Homo sapiens) (UniProt P51570); assay: qHTS Validation Assay for Inhibitors of Human Galactokinase (GALK) (AID 493189); further: 0% is about no effect
Galactokinase (Homo sapiens), sequence (P51570 whole entry, looked up): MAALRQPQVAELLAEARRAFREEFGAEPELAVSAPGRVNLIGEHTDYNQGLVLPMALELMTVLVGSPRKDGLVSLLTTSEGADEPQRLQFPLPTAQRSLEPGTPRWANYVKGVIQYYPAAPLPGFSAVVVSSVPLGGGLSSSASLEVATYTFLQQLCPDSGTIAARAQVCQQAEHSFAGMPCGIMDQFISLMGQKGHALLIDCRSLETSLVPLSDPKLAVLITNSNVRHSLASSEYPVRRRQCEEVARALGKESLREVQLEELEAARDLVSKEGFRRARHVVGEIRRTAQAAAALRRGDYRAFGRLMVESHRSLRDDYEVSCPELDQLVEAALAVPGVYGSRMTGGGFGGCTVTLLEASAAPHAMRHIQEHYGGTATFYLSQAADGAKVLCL
Summary of the method: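 Compounds were pin-transferred into ATP buffer, then GALK-galactose mix was added (final 5 nM enzyme, 100 uM galactose, 35 uM ATP). After 1 h at room temperature, remaining ATP was measured luminescently.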

[16] = Validation screen for small molecules that induce DNA re-replication in SW480 colon adenocarcinoma cells (AID 504364); further: 0% is about no effect
Summary of the method: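 Read-out: total Hoechst intensity of nuclei by fluorescence scanning imager; hits raise the fraction of nuclei with elevated DNA content. Cells received compound for 48 hr at 37 C before a 40 min stain.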

[17] = target: Peptidyl-prolyl cis-trans isomerase NIMA-interacting 1 (Homo sapiens) (UniProt Q13526); assay: qHTS Validation Assay to Find Inhibitors of Pin1 (AID 504536; active means well fitted inhibition curve with a large enough effect in the polarisation, with a control signal flat, not every such curve was filed as active; the % refers to the polarisation;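 further: 0% = full Pin1 enzyme wells and -100% = no-enzyme wells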)
Peptidyl-prolyl cis-trans isomerase NIMA-interacting 1 (Homo sapiens), sequence (Q13526 whole entry, looked up): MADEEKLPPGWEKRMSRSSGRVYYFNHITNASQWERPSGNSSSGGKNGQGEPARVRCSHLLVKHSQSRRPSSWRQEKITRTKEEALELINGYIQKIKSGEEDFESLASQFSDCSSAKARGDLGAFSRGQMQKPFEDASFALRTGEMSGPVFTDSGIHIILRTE
Summary of the method: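 Fluorescence polarization competition: compounds (titration) displace HiFluor-488-labeled Pin1-1b peptide from Pin1 (0.3 uM final) in pH 7.5 HEPES buffer with DTT, 10 min at room temperature; %Activity normalized to no-enzyme wells, curves fitted.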

[18] = target: Phosphoglycerate kinase, glycosomal (Trypanosoma brucei brucei) (UniProt P07378); assay: qHTS Validation Assay to Find Inhibitors of Phosphoglycerate Kinase (AID 504547);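 further: control wells lack PGK and mark full inhibition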
Phosphoglycerate kinase, glycosomal (Trypanosoma brucei brucei), sequence (P07378 whole entry, looked up): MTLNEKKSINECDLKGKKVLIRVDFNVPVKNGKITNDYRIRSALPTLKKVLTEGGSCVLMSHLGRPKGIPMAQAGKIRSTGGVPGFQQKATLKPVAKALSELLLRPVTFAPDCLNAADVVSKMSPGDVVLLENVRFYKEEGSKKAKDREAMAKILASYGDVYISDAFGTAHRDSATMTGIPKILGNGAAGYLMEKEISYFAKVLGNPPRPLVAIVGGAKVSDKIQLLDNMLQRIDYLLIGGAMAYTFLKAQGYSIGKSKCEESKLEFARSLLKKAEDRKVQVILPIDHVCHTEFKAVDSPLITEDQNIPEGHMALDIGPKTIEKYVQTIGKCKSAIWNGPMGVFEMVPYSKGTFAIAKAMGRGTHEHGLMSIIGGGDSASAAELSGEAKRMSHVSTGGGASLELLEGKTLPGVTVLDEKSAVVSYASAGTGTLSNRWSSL
Summary of the method: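 Luminescence end-point (Kinase-Glo Plus, 10 min) after a 60 min room-temperature coupled reaction. GAPDH at 100nM final supplies 1,3-BPG to PGK. Buffer: 100mM TEA pH 7.6, 5mM MgCl2, 0.01% Tween-20. Wells lacking PGK served as controls.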

[19] = target: phosphoglycerate mutase (Leishmania major) (UniProt Q4Q090); assay: qHTS Validation Assay to Find Inhibitors of Phosphoglycerate Mutase (AID 504548);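 further: end-point luminescence from Kinase-GloPlus after the PGAM reaction; series mostly up to about 58 µM; on the % scale 0 is the no-effect control and ±100 the full control effect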
phosphoglycerate mutase (Leishmania major), sequence (Q4Q090 1-553): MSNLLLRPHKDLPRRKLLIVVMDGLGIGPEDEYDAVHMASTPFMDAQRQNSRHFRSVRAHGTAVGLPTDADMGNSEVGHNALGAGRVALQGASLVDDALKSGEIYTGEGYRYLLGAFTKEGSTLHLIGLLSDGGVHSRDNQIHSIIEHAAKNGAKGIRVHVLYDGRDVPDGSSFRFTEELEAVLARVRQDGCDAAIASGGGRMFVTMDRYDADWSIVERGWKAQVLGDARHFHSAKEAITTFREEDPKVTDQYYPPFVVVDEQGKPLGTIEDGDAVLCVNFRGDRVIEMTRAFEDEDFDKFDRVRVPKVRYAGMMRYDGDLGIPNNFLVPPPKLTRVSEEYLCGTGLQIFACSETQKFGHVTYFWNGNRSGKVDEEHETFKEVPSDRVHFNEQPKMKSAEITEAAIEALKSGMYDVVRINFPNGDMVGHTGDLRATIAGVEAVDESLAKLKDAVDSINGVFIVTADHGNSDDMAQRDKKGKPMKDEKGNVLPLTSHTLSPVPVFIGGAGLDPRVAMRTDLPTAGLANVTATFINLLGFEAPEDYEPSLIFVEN
Summary of the method: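 L. major PGAM (1.25nM final) was added to substrate buffer and pinned compound, incubated 45 minutes at room temperature, then Kinase-GloPlus added; luminescence read after 10 minutes. Buffer: 100 mM TEA pH 7.6, 5 mM MgCl2, 0.01% Tween-20.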

[20] = target: Ubiquitin carboxyl-terminal hydrolase 1 (Homo sapiens) (UniProt O94782); assay: Inhibitors of USP1/UAF1: Pilot qHTS (AID 504865);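 further: rhodamine fluorescence freed from ubiquitin-rhodamine substrate followed over time; top concentration of the series differs between compounds; on the % scale 0 is the no-effect control and ±100 the full control effect; nearly all actives have a fitted effect of over 35% in size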
Summary of the method: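 Kinetic fluorescence assay: 1nM USP1/UAF1, 15 min compound preincubation, then 150nM Ub-Rho; 480/540 nm.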

CC(=O)Oc1cc(C(C)C)c(OCCN(C)C)cc1C
inactive: Potency [1] | Potency [2] | outcome [3] | outcome [4] | outcome [5] | Potency [6] | Potency [7] | Potency [8] | outcome [9] | Potency [10] | Potency [11] | activation [12] 1.31% | Potency [13] | outcome [14] | outcome [15] | outcome [16] | outcome [17] | outcome [18] | outcome [19] | Potency [20]
-6.98%: viability change [13]

O=C(O)CCCCCCCC(=O)O
9.01%: viability change [13]
inactive: Potency [1] | Potency [2] | outcome [3] | outcome [4] | outcome [5] | Potency [6] | Potency [7] | Potency [8] | Potency [10] | Potency [11] | activation [12] -3.19% | Potency [13] | outcome [14] | outcome [15] | outcome [16] | outcome [17] | outcome [18] | outcome [19] | Potency [20]

CC(C)NCC(O)c1cc(O)cc(O)c1 (stereo not drawn)
inactive: Potency [1] | Potency [2] | outcome [3] | outcome [4] | outcome [5] | Potency [6] | Potency [7] | Potency [8] | Potency [10] | Potency [11] | Potency [13] | outcome [14] | outcome [15] | outcome [16] | outcome [17] | outcome [18] | outcome [19] | Potency [20]
7.12%: viability change [13]

O=c1[nH]c(=O)n([C@H]2C[C@H](O)[C@@H](CO)O2)cc1Br
1.73%: viability change [13]
inactive: Potency [1] | Potency [2] | outcome [3] | outcome [4] | outcome [5] | Potency [6] | Potency [7] | Potency [8] | outcome [9] | Potency [11] | activation [12] 1% | Potency [13] | outcome [14] | outcome [15] | outcome [16] | outcome [17] | outcome [18] | outcome [19] | Potency [20]

CCO/C([O-])=N/c1c[n+](N2CCOCC2)no1
7.49%: viability change [13]
inactive: Potency [1] | Potency [2] | outcome [3] | outcome [4] | outcome [5] | Potency [6] | Potency [7] | Potency [8] | outcome [9] | Potency [10] | Potency [11] | activation [12] -0.0625% | Potency [13] | outcome [14] | outcome [15] | outcome [16] | outcome [17] | outcome [18] | outcome [19] | Potency [20]

NCCCNCCSP(=O)(O)O
inactive: Potency [1] | Potency [2] | outcome [3] | outcome [4] | outcome [5] | Potency [6] | Potency [7] | Potency [8] | outcome [9] | Potency [10] | Potency [11] | activation [12] 0.812% | Potency [13] | outcome [14] | outcome [15] | outcome [16] | outcome [17] | outcome [18] | outcome [19] | Potency [20]
4.69%: viability change [13]

CCN(CC)CCOCCOC(=O)C1(c2ccccc2)CCCC1
inactive: Potency [1] | Potency [2] | outcome [3] | outcome [4] | outcome [5] | Potency [6] | Potency [7] | Potency [8] | outcome [9] | Potency [10] | Potency [11] | outcome [14] | outcome [15] | outcome [16] | outcome [17] | outcome [18] | outcome [19] | Potency [20]

O=C(O)CP(=O)(O)O
10.3%: viability change [13]
inactive: Potency [1] | Potency [2] | outcome [3] | outcome [4] | outcome [5] | Potency [6] | Potency [7] | Potency [8] | outcome [9] | Potency [10] | Potency [11] | Potency [13] | outcome [14] | outcome [15] | outcome [16] | outcome [17] | outcome [18] | outcome [19] | Potency [20]

Cc1ccc(Cl)c(Nc2ccccc2C(=O)O)c1Cl
inactive: Potency [1] | Potency [2] | outcome [3] | outcome [4] | outcome [5] | Potency [6] | Potency [7] | Potency [8] | outcome [9] | Potency [10] | Potency [11] | activation [12] 0% | outcome [14] | outcome [15] | outcome [16] | outcome [18] | outcome [19] | Potency [20]

CC(C)(C)NCC(O)c1cc(O)cc(O)c1 (stereo not drawn)
2.92%: viability change [13]
inactive: Potency [1] | Potency [2] | outcome [3] | outcome [4] | outcome [5] | Potency [6] | Potency [7] | Potency [8] | Potency [10] | Potency [11] | activation [12] 0.438% | Potency [13] | outcome [14] | outcome [15] | outcome [16] | outcome [17] | outcome [18] | outcome [19] | Potency [20]

Nc1ncn([C@@H]2O[C@H](CO)[C@@H](O)[C@H]2O)c(=O)n1
inactive: Potency [1] | Potency [2] | outcome [3] | outcome [4] | outcome [5] | Potency [6] | Potency [7] | Potency [8] | outcome [9] | activation [12] 1.31% | outcome [14] | outcome [15] | outcome [17] | outcome [18] | outcome [19] | Potency [20]

COc1ccc(CCN(C)CCCC(C#N)(c2cc(OC)c(OC)c(OC)c2)C(C)C)cc1OC (stereo not drawn)
inactive: Potency [1] | Potency [2] | outcome [3] | outcome [4] | outcome [5] | Potency [6] | Potency [7] | Potency [8] | Potency [10] | Potency [11] | activation [12] 3% | Potency [13] | outcome [14] | outcome [15] | outcome [16] | outcome [17] | outcome [18] | outcome [19] | Potency [20]
-13.6%: viability change [13]

CC(C)[N+](C)(CCOC(=O)C1c2ccccc2Oc2ccccc21)C(C)C
-4.32%: viability change [13]
inactive: Potency [1] | Potency [2] | outcome [3] | outcome [4] | outcome [5] | Potency [6] | Potency [7] | Potency [8] | outcome [9] | activation [12] 0.875% | Potency [13] | outcome [14] | outcome [15] | outcome [16] | outcome [17] | outcome [18] | outcome [19] | Potency [20]
